Screens from PubChem BioAssay.
HP1b chromo inh: blocks HP1-beta chromodomain binding to methylated histone tails. AID 540317. Potency, µM (highest dose often 114 µM), for inactives: top-dose activity change, negative = inhibition, hits mostly inhibitors. 390,000 tested, 0.56% active. P83916. AlphaScreen HP1-beta / biotin-H3K9me3 peptide binding; further: nearly all actives have a fitted effect of over 70% in size
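AlphaScreen: HP1-beta (50 nM) preformed 30 min with biotin-H3(1-18)K9me3 peptide (50 nM) in PBS pH 7.4, 0.01% Tween-20. Compound added for 30 min at RT, then streptavidin donor/nickel chelate acceptor beads (10 ug/mL) for 30 min.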
G9a block: G9a (human) methyltransferase inhibition. G9a H3K9 monomethylation, AlphaScreen, 2 h. Potency, µM (series often up to 102 µM), for the others: top-dose activity, negative = inhibition, hits mostly inhibitors. Q96KQ7. 350,000 tested, 8.8% active; further: on the % scale 0 is the no-effect control and ±100 the full control effect; nearly all actives have a fitted effect of over 75% in size
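Step 1: enzyme (final 20 nM) with compound, 15 min RT. Step 2: substrate peptide 500 nM and SAM 20 uM, 2 h RT. Step 3: anti-H3K9me1 antibody and AlphaScreen beads, 10 min, then plate read.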
BAZ2B inh: BAZ2B (human) inhibition | AlphaScreen BAZ2B-H3K14Ac peptide displacement | Potency, µM (doses to about 114 µM), for inactives: at the highest dose activity change, negative = inhibition, actives largely listed as inhibitors | 360,000 tested, 4.4% active; further: on the % scale 0 is the no-effect control and ±100 the full control effect; nearly all actives have a fitted effect of over 60% in size
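AlphaScreen luminescence quantifies BAZ2B engagement of H3K14Ac peptide; the protein and biotinylated peptide are both at 50 nM final, buffer PBS pH 7.4 with 0.01% Tween-20, all steps at room temperature.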
GLS inhibitor: inhibitors of human glutaminase (GLS); O94925; GLS enzymatic activity, qHTS titration; Potency, µM (highest dose often 45.5 µM), without a hit: at the highest dose activity change, negative = inhibition, hits mostly inhibitors; 410,000 tested, 0.21% active; further: on the % scale 0 is the no-effect control and ±100 the full control effect
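Enzyme dispensed in phosphate buffer (45 mM, pH 8.2, 0.02% Tween-20), compounds pinned in, then 1 mM L-glutamine solution and the glutamate oxidase–HRP–Amplex Red mix added; fluorescence read immediately and again after 30 min at room temperature.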
JMJD2A Tudor: JMJD2A Tudor domain (human) inhibition; O75164; AlphaScreen JMJD2A-Tudor / H3K4me3 peptide binding; AID 504339; Potency, µM (top dose mostly 114 µM), for inactives: at the highest dose activity change, negative = inhibition, most hits filed as inhibitors; 390,000 tested, 4.4% active; further: on the % scale 0 is the no-effect control and ±100 the full control effect; nearly all actives have a fitted effect of over 50% in size
Numbers without * were called inactive; u = inconclusive; x = not tested or not shown; ! = not active in a repeat; [ ] = remark or other dose. Most compounds without a hit are left out; they make up all but 10% or so of the library. The call rests on the fitted dose curve; in most records, active means well fitted curve in the direction sought with a large enough effect; inconclusive means small, poorly fitted or top-dose-only effect, or another doubt; inactive means no such curve, though single readings can be large; an effect the other way counts as inactive or inconclusive. Potency means the concentration at half of the fitted maximal effect.

SMILES | HP1b chromo inh | G9a block | BAZ2B inh | GLS inhibitor | JMJD2A Tudor
Cc1ccc(/C=C/C(=O)OCC(=O)NC(C)C)o1 | 6.0% | 44.7µM* | 0.3% | 0.0% | -9.2%
Cc1c(C(=O)OC(C)C(C)C[N+](C)(C)C)oc2ccccc12 (stereo unspecified) | 14.5% | 12.6µM* | -20.5% | u | 56.2µM*
Cn1c(=O)cc(OCCCC(=O)Nc2ccc(F)cc2)c2ccccc21 | 47.4% | 5.8%[59 µM] | 0.7% | 0.0% | 4.0%
COc1ccc(C(C)C)cc1S(=O)(=O)NCCc1c(C)[nH]c2c(Cl)cccc12 | -11.8% | u | 28.2µM* | 4.7% | u
Cc1c(C2=CCN(S(=O)(=O)c3ccc(Br)cc3)CC2)c2ccccc2n1C | -7.4% | 39.8µM* | u | 3.9% | -30.1%
O=C(/C=C/c1ccc2c(c1)OCCCO2)c1ccccc1O | u | u | u | 1.8% | u
COc1ccc(CNc2ncncc2-c2ccccc2C(F)(F)F)c(OC)c1 | x | 2.2%[0.501 µM] | x | x | x
COc1ccc(N2CCN(CC(O)COC(c3ccccc3)c3ccccc3)CC2)cc1 (stereo unspecified) | u | 39.8µM* | 44.7µM* | 24.9% | 44.7µM*
COc1ccc(CCNC(=O)c2ccc(CN3CCC(Cc4ccccc4)CC3)cc2)cc1OC | 17.8% | -10.0%[59 µM] | -0.9% | 4.7% | -19.0%
CN(CC(=O)Nc1ccc(F)cc1)C(=O)CCc1nc2sc3c(c2c(=O)[nH]1)CCCC3 | 14.8% | 56.2µM* | -3.8% | -8.0% | -29.7%
Cn1cnc2c(cnn2C)c1=N | 3.1% | x | x | -3.6% | -12.4%
COCCn1c(=S)[nH]c2cc(C(=O)N3CCN(Cc4ccccc4)CC3)ccc2c1=O | 50.1% | x | x | x | -21.1%
Cc1ccc(N2C(=O)CSC23C(=O)N(CC(=O)NCc2ccccc2)c2ccccc23)cc1C (stereo unspecified) | 7.4% | -11.1%[59 µM] | 4.7%[57.1 µM] | 0.3% | -22.3%
Cc1ccc(C2CC(=O)NC(SCc3ccccc3)=C2C#N)cc1 (stereo unspecified) | -10.2% | -10.1%[59 µM] | -11.7% | 15.8% | 89.1µM*
Cc1c(Cl)cccc1NC(=O)C(=O)NCCc1csc(-c2ccc(C(F)(F)F)cc2)n1 | 25.0%[57 µM] | 8.4%[59 µM] | 5.4% | 1.0% | 2.6%
CCOC(=O)Cc1ccc(NC(=O)N(Cc2ccc(OC)cc2)C2CCN(C(C)=O)CC2)cc1 | 3.4% | 2.5%[59 µM] | -2.1% | -4.9% | -16.2%
CCOc1ccccc1CNC(=O)C1CCN(C2=NS(=O)(=O)C(c3ccc(C)c(C)c3)=C2C)CC1 | 13.7% | 1.0%[59 µM] | -4.8% | -0.8% | 1.0%
Cn1nnc(NC(=S)NC(=O)c2ccco2)n1 | u | 7.94µM* | u | 19.9% | u
COc1ccc(NC(=O)c2c(NCc3ccc(N(C)C)cc3)sc3c2CCC3)cc1 | u | 11.2µM* | 31.6µM* | -0.3% | 56.2µM*
CC(=O)N1CCc2cc(C(=O)CN3CCC(C)CC3)ccc21 | 39.2% | 17.8µM* | -4.5% | -9.5% | -21.1%
CCc1ccc(-n2nc(CO)c(C(=O)NC(C)c3ccc(Cl)cc3)n2)cc1 (stereo unspecified) | 62.2% | 8.1%[59 µM] | 4.3% | 1.1% | -0.9%
Cn1c(SCc2cccc3ccccc23)nnc1-c1ccco1 | 13.4% | 15.8µM* | -26.9% | 10.0% | -7.5%
O=C(O)C1C2CC(C(Br)C2Br)C1C(=O)O (stereo unspecified) | 28.0% | x | x | -0.7% | -2.1%
CC(C)N1CCN(S(=O)(=O)c2ccc3ccccc3c2)CC1 | u | x | u | 0.4% | 15.8µM*
Cc1cncn1CCc1nc2c3ccccc3nc(SCC(=O)Nc3cccc(Cl)c3)n2n1 | 29.9% | 14.1µM* | 11.2µM*! | 1.2% | u
SMILES | HP1b chromo inh | G9a block | BAZ2B inh | GLS inhibitor | JMJD2A Tudor
CC(=O)N1CCc2c(sc(NC(=O)C3CCCCC3)c2C(N)=O)C1 | 41.4% | u | 5.3% | 1.7% | -9.0%
Cc1cc(C(=O)NNc2cc(Cl)ccc2Cl)no1 | -0.4% | -22.3% | -0.6% | -14.4% | -25.3%
O=c1[nH]c2ccc(NCc3ccccc3OCc3ccc(Cl)cc3)cc2[nH]1 | u | 25.1µM* | 22.4µM* | 16.3% | 28.2µM*
Cc1ccccc1OCC(=O)Nc1ccc2c(c1)OCO2 | 43.3% | 45.8%[12.7 µM] | -5.0% | 3.2% | -19.3%
Cc1cc(C)cc(N2CC(C(=O)OCC(=O)Nc3cc(C)on3)CC2=O)c1 (stereo unspecified) | 11.8% | 50.1µM* | -9.0% | -1.1% | -2.8%
CSCCC(NC(=O)c1cccc(S(=O)(=O)N2CCN(C(C)=O)CC2)c1)c1nc2ccccc2[nH]1 (stereo unspecified) | 36.6% | x | x | -3.2% | -18.8%
CCc1cc(C(=O)Nc2cc(S(=O)(=O)N(CC)CC)ccc2N2CCOCC2)sc1C | 12.9% | 39.8µM* | 4.5% | 3.3% | -17.1%
